tim23-1 inh: inhibits growth of tim23-1 mutant yeast; S. cerevisiae tim23-1 growth, BacTiter-Glo luminescence, 24 h; inhibition, % at 20 µM; 1.3% of 330,000 active; AID 463212;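 active = growth inhibition of the mutant yeast at or above 50%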;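 note: temperature-sensitive mutant grown at 25 °C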
TIM10 inh: TIM10 yeast growth inhibition. S. cerevisiae TIM10 strain growth, BacTiter-Glo luminescence, 24 h. inhibition, % at 10 µM. 1.4% of 330,000 active;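 active = inhibition of 40% or more at the single tested concentration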;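 note: wild-type TIM10 isogenic control strain grown at permissive 25 °C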
NLRP3 yeast inh: NALP3 inhibition in yeast. 0.39% of 330,000 active. Yeast reconstituted NLRP3/ASC/caspase-1, beta-gal luminescence, 24 h. inhibition, % at 10 µM;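 active = inhibition of 50% or more; inactive = inhibition below 50%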
tim10-1 inh: growth inhibitors of tim10-1 mutant yeast; S. cerevisiae tim10-1 ts strain growth, BacTiter-Glo, 24 h; inhibition, % at 20 µM; 2.2% of 330,000 active; AID 463190;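 active = inhibition of at least 40%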;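 note: mutant grown at 25 °C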
SKKanGAS inh: SKKanGAS growth inhibition. S. pyogenes SKKanGAS, kanamycin growth, BacTiter-Glo, 6 h. inhibition, % at 7.5 µM. 1.3% of 300,000 active. AID 1662;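 active = mean replicate score, as percent of positive control median, at least 50; inconclusive = mean below 50 but one replicate at or above 50; inactive = mean and every replicate below 50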;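 note: strain carries kanamycin resistance gene driven by streptokinase promoter and grows in 40 µg/ml kanamycin; loss of luminescence reflects streptokinase promoter inhibition or plain growth inhibition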
PfHsp90 set2: inhibits growth of yeast expressing Plasmodium falciparum Hsp90; AID 504621; inhibition, % at 9.4 µM; 0.32% of 310,000 active; S. cerevisiae expressing PfHsp90, BacTiter-Glo ATP, 48 h; yeast lacking PDR1 and PDR3 efflux regulators;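 active = every replicate shows inhibition above about 80%, whatever the replicate mean, limit read from the data; inconclusive = mean inhibition reaches the set limit but some replicate falls short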
tim10-1 conf: tim10-1 yeast growth inhibition, confirmed. AID 463213. inhibition, % at 20 µM. 56% of 7,400 active. S. cerevisiae tim10-1 ts strain growth, BacTiter-Glo, 24 h. shares compounds with tim10-1 inh;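 active = inhibition of yeast growth at or above a set limit in either of two repeat tests at 20 µM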;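 note: tim10-1 mutant grown at permissive 25 °C to find synthetic lethal compounds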
Each line names hits and unclear results; the compound was inactive in the other large screens (follow-up assays come after a bar, where shown). This is a sample that favours compounds with a hit; in the whole collection about 4.6% have one here.

C/C(=N\NC(=O)COc1ccc(C(C)(C)C)cc1)c1cc2ccccc2o1	none
CCOc1ccc(Nc2ncnc3c2cnn3Cc2ccccc2)cc1	tim10-1 inh 41 | tim10-1 conf 37
CCN1C(=O)C(C(=O)c2ccccc2)SC1=S (stereo not drawn)	none
Cc1ccccc1OCC(=O)Nc1ccc(S(=O)(=O)N2CCCC2)cc1	tim10-1 inh 49 (no result: PfHsp90 set2) | tim10-1 conf 37
COc1ccc2cc(C)c3nnc(SCc4cccnc4)n3c2c1	tim10-1 inh 41.3 | tim10-1 conf 33.6
COc1ccc(-c2csc3ncnc(N4CCN(c5ccccc5O)CC4)c23)cc1	none
O=C(/C=C/c1ccoc1)c1ccccc1O	none
O=C(OCCOc1cccc(Cl)c1)C1CCN(S(=O)(=O)c2ccccc2)CC1	tim10-1 inh 44 | tim10-1 conf inactive
CC1CCc2nc(/C(C#N)=C/c3cccnc3)sc2C1 (stereo not drawn)	tim10-1 inh 42 | tim10-1 conf inactive
O=C(COc1ccc(Cl)cc1Cl)NC(=O)NC1CCCC1	none (no result: SKKanGAS inh, PfHsp90 set2)
Cc1cccc(NC(=S)NCCSc2ccc(Cl)cc2)c1	tim10-1 inh 45 | tim10-1 conf inactive
Cc1cccc2c(=O)c(-c3ccc4c(c3)OCO4)c(NC(=O)c3ccco3)oc12	tim10-1 inh 42 | tim10-1 conf inactive
O=C(Nc1ccc(Cl)cn1)C1C(c2ccccc2)C1(Cl)Cl (stereo not drawn)	tim10-1 inh 46.2 | tim10-1 conf 33.6
Cc1ccc(CN2CCSc3ccc(C(=O)N4CCOCC4)cc32)cc1	tim10-1 inh 41 | tim10-1 conf inactive
CC(C)(C)c1cc(=O)[nH]c(SCc2ccccc2)n1	tim10-1 inh 40.5 (no result: SKKanGAS inh) | tim10-1 conf inactive
C[C@H](NC(=O)c1ccccc1Cl)C(=O)OC(C(=O)Nc1cc(C(F)(F)F)ccc1Cl)c1ccccc1 (stereo partly drawn)	none
Cc1cccc(NC(=O)CC2SC(=O)N(c3ccccc3)C2=O)c1 (stereo not drawn)	tim10-1 inh 43 | tim10-1 conf 37
CC1(C)Cc2c(cnn2-c2ccc(F)cc2)C(NC(=O)c2ccoc2)C1 (stereo not drawn)	tim10-1 inh 40 | tim10-1 conf inactive
COc1ccc(/C=N/Nc2cn[nH]c(=O)c2Cl)cc1	tim10-1 inh 41.7 | tim10-1 conf inactive
CC1=CC(=O)C=C(C)C1=NOC(=O)/C=C\c1ccccc1	tim10-1 inh 45.6 | tim10-1 conf 32.1
O=C(CNS(=O)(=O)c1ccc(Br)cc1)NCc1ccncc1	none
CC1=NN(c2ccccc2)C(=O)/C1=C\C=C1\N(C)c2ccccc2C1(C)C	none
CCc1ccc(C(=O)c2oc3nc(C)cc(C)c3c2N)cc1	tim10-1 inh 45 | tim10-1 conf 33
COc1cc(C(=O)NCc2nnc(SCC(=O)N3CCCc4ccccc43)o2)cc(OC)c1OC	none
CCC(=O)c1ccc(OCC(=O)OCC(=O)N2CCCc3ccccc32)cc1	tim10-1 inh 43 | tim10-1 conf inactive
CSc1nc(-c2ccc(C)cc2)nc(N)c1C#N	none
COc1ccc(OC)c(CN2CCN(C(=O)[C@@H](NC(=O)c3cccc(C)c3)C(C)C)CC2)c1	none (no result: SKKanGAS inh)
COc1ccc(C)cc1NC(=O)c1ccc(CN2CCN(c3ccccc3)CC2)cc1	tim10-1 inh 46.3 | tim10-1 conf inactive
Cc1cccc(Cc2cnc(N3C(=N)SC(c4ccccc4)C3=O)s2)c1 (stereo not drawn)	tim10-1 inh 44.5, SKKanGAS inh 106.4 | tim10-1 conf 30.1
CCCC(=O)Nn1cnc2c(c1=O)C1(CCCC1)Cc1ccccc1-2	tim10-1 inh 45 | tim10-1 conf 36
CCC(C(=O)N1CCN(c2ccccc2OC)CC1)c1ccccc1 (stereo not drawn)	tim10-1 inh 42.3 | tim10-1 conf inactive
O=C(c1ccco1)N1CCCC(c2nc3c(nnn3Cc3cccc(Cl)c3)c(=O)[nH]2)C1 (stereo not drawn)	tim10-1 inh 53 | tim10-1 conf inactive
COc1ccccc1C(=O)NC(CCSC)C(=O)OC(C)C(=O)NC1CC1 (stereo not drawn)	none (no result: PfHsp90 set2)
CC(C)c1ccc(-c2cc(C(=O)N3N=C(C(F)F)CC3(O)C(F)F)c3ccccc3n2)cc1 (stereo not drawn)	tim10-1 inh 41, SKKanGAS inh 90, PfHsp90 set2 111 | tim10-1 conf inactive
Cc1ccc2[nH]c3c(=O)n4c(nc3c2c1)SCC4	tim10-1 inh 45 | tim10-1 conf inactive
COc1ccc(-c2cc(=O)oc3c(C)c(OC(C)C(=O)Nc4ccc(CN5CCOCC5)cc4)ccc23)cc1 (stereo not drawn)	tim10-1 inh 43 | tim10-1 conf inactive
NC(=O)CSc1nc2sc3c(c2c2ncnn12)CCCC3	tim10-1 inh 42 | tim10-1 conf 34
COc1ccc(CNCC(O)(c2ccccc2)c2ccc(Cl)cc2)cc1 (stereo not drawn)	none
COc1ccc(C(=O)c2cc3c(cc2[N+](=O)[O-])OCCO3)cc1	none
CCOC(=O)Nc1nc(-c2ccc(Cl)cc2Cl)cs1	tim10-1 inh 40 | tim10-1 conf inactive
CCCNC(=O)c1c(O)c2cccc3c2n(c1=O)CCC3	none (no result: tim23-1 inh, TIM10 inh, NLRP3 yeast inh, tim10-1 inh)
Cc1c(/C=N\NC(=O)C2COc3ccccc3O2)c2ccccc2n1C (stereo not drawn)	none (no result: tim23-1 inh, TIM10 inh, NLRP3 yeast inh, tim10-1 inh)
CN(C)c1ccc(C(=O)/C=C/c2ccc(Br)cc2)cc1	none
O=C(CCCN1C(=O)c2ccccc2C1=O)Nc1ccc(S(=O)(=O)N2CCOCC2)cc1	none (no result: PfHsp90 set2)
Cc1cccc(C(=O)NC(=S)NCc2cccnc2)c1	none
CN(CC1CCCO1)S(=O)(=O)c1ccc(C(=O)Nc2ccccc2F)cc1 (stereo not drawn)	SKKanGAS inh inconclusive
Cc1ccccc1NC(=S)NCCSc1ccc(Cl)cc1	tim10-1 inh 47 | tim10-1 conf inactive
CC(=O)Nc1ccc(CC(=O)NCCC(c2ccccc2)c2ccccc2)cc1	none
COc1cccc(CN2C(=O)[C@H]3Cc4c([nH]c5ccccc45)C(C)(C)N3C2=O)c1	tim10-1 inh 44.7 | tim10-1 conf inactive
CCCC(=O)OC1CCS(=O)(=O)c2sccc21 (stereo not drawn)	none
CCOC(=O)N1CCC(NC(=O)c2ccc3c(c2)N=C(CC)c2ccccc2S3)CC1	tim10-1 inh 45 | tim10-1 conf inactive
Cc1noc(C)c1NC(=O)Nc1ccc2c(c1)C(=O)N([C@H](C)CO)C[C@H](C)[C@@H](CN(C)C(=O)Nc1c(C)noc1C)O2	none (no result: SKKanGAS inh)
